According to PubChem BioAssay AID2546 (National Center for Advancing Translational Sciences (NCATS), 2010):
Where “and” joins values, the source holds several entries; their conditions need not be identical. Equal entries are not always repeated. Among all 310,000 compounds or so, about 11,000 (3.5%) were called active. Not shown: some 8% with an inconclusive outcome. Calls follow the shape of the dose curve; as a rule, active = well fitted inhibition curve with a large enough effect; inconclusive = small, poorly fitted or top-dose-only effect, or effect the other way; inactive = flat fitted curve, though single readings scatter. Shown is part of a subset that was picked to be rich in actives.

Assay: VP16 counterscreen qHTS for inhibitors of ROR gamma transcriptional activity;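 also: Gal4-VP16 expression switched on by copper sulfate through the metallothionein promoter; nearly all actives have a fitted effect of over 50% in size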
Settings: Drosophila S2 Gal4-VP16 UAS-luciferase, luminescence, 20 h; series mostly up to 53.6 µM; activity, negative = inhibition: at the top concentration
% is scaled to controls: 0 for no effect and ±100 for the full control effect; potency is read from the fitted curve at half-maximal effect.

Row | SMILES | Potency | activity, negative = inhibition
1 | NS(=O)(=O)c1cccc(NC(=O)CSc2nc3ccccc3n2-c2ccccc2)c1 | – | -0.867% (inactive)
2 | CC(C)N(Cc1ccccc1)C(=S)Nc1ccc(OC(F)F)cc1 | – | -5.97% (inactive)
3 | CCCOc1ccc(C2=CSC3=NCCN23)cc1Cl | – | -2.84% (inactive)
4 | COc1ccc(C(=O)NC(=S)Nc2ccc(N3CCCC3)cc2)cc1OC | 0.891 µM (active) | –
5 | Cc1cc(/C=N/Nc2ccc([N+](=O)[O-])cn2)c(C)n1-c1cccc(C(=O)O)c1 | – | 15.8% (inactive)
6 | CC1CCN(S(=O)(=O)c2ccc(NC(=O)C3CC(=O)N(c4ccccc4)C3)cc2)CC1 (configuration not stated) | – | -1.06% (inactive)
7 | COc1ccc(CCNC(=O)c2cnc(Cl)c(Cl)c2)cc1 | – | -1.08% (inactive)
8 | CCOc1ccccc1OCCCNCc1ccccc1 | – | -14.8% (inactive)
9 | COCCNC(=O)c1ccc(Cn2c(SCC(=O)NCC3CCCO3)nc3ccc(Br)cc3c2=O)cc1 (configuration not stated) | inactive | –
10 | CSCc1nnc(NC(=O)c2ccc(S(=O)(=O)N3CCCCC3C)cc2)o1 (configuration not stated) | 1.41 µM (active) | –
11 | O=c1[nH]cnc2c1c(-c1ccccc1)cn2-c1ccc(F)cc1 | – | -8.72% (inactive)
12 | CC1=NN(Cc2ccccc2)C(=O)/C1=C/c1ccc(N(C)C)cc1 | – | 4.44% (inactive)
13 | COC(=O)[C@]1(S(=O)(=O)c2ccccc2)C[C@@H]2ON=C(c3ccc(OC)cc3)[C@@H]2C1 | – | 5.28% (inactive)
14 | Cc1n[nH]c(=O)n1-c1ccc(Oc2ccccc2)cc1 | 0.891 µM (active) | –
15 | CCn1ccnc1CN(C)C(=O)c1cc(COc2ccc(Cl)cc2OC)on1 | – | 6.82% (inactive)
16 | CCOC(=O)N1CCN(Cc2nc(N)nc(Nc3ccc(C)cc3)n2)CC1 | – | 15.3% (inactive)
17 | O=C(c1ccccc1)N1N=C(c2ccccc2O)CC1c1ccc(Br)cc1 (configuration not stated) | – | -4.58% (inactive)
18 | NC(=O)c1cc2ccccc2o/c1=N/NC(=O)c1cccc(F)c1 | – | -20.1% (inactive)
19 | O=C(N/N=C/c1ccc([N+](=O)[O-])o1)c1cn(-c2ccccc2)nc1-c1ccc(F)cc1 | – | 0.475% (inactive)
20 | CC(C)c1cc(C(=O)N/N=C/C(Br)=C/c2ccccc2)n[nH]1 | – | -5.48% (inactive)
21 | O=C(O)c1cccc(NC(=O)c2cc(-c3cccc(Cl)c3)nc3ccccc23)c1 | – | -19.7% (inactive)
22 | Cc1ccc2nc(N3C(=O)C(O)=C(C(=O)c4ccco4)C3c3cccc(O)c3)sc2c1 (configuration not stated) | – | -7.39% (inactive)
23 | CCOC(=O)COn1c(=O)c(-c2ccc(OCC)cc2)[n+]([O-])c2ccccc21 | – | -6.45% (inactive)

Row | SMILES | Potency | activity, negative = inhibition
24 | Clc1ccc(-c2cc(-c3ccccn3)on2)c(Cl)c1 | 7.08 µM (active) | –
25 | CCC1CCCCN1C(=S)Nc1ccc(S(=O)(=O)Nc2ncccn2)cc1 (configuration not stated) | – | -18.2% (inactive)
26 | O=C(NC(=S)NC1CCCCC1)c1ccc(Cl)cc1 | – | -0.126% (inactive)
27 | CC(=O)c1ccc(N2CCN(CC(=O)Nc3ccccc3N3CCOCC3)CC2)cc1 | – | -11.4% [at 10 µM] (inactive)
28 | CCN(CC)CC(=O)Nc1sc2c(c1C(=O)c1ccccc1C)CCC2 | 17.8 µM (active) | –
29 | CCn1cc(C(=O)NCCC(=O)NCCO)c(=O)c2cc3c(cc21)OCO3 | – | -0.42% (inactive)
30 | CN1CCN(C(=O)CCc2nc(-c3ccc(Cl)cc3)no2)CC1 | – | 20.9% (inactive)
31 | COC(=O)c1ccc(NC(=O)Nc2ccc(C)cc2)cc1 | – | 17.7% (inactive)
32 | CCCc1cc(=O)oc2c(C)c(OCC(=O)Nc3ccccn3)ccc12 | – | 2.02% (inactive)
33 | CCc1ccc(CNC(=O)C2CCCN(c3nc4ccccc4o3)C2)cc1 (configuration not stated) | – | 0.192% (inactive)
34 | O=C(CN(C(=O)CCC(=O)Nc1nccs1)c1ccc(F)cc1)NCc1ccc2c(c1)OCO2 | – | -4.7% (inactive)
35 | CC[C@]1(c2ccccc2OC)C(=O)N(C(=O)OC)N1C(=O)OC | – | 0.759% (inactive)
36 | COc1cccc(N(CC(=O)NCc2ccccc2)C(=O)CCC(=O)Nc2nccs2)c1 | – | 3.14% (inactive)
37 | O=C(Nc1nnc(-c2ccco2)o1)c1ccc(S(=O)(=O)N2CCOCC2)cc1 | 5.62 µM (active) | –
38 | CCN(CC)c1ccc(/C=N/Nc2nc(C)cc(=O)[nH]2)cc1 | – | -3.48% (inactive)
39 | Cc1c(Cl)c([N+](=O)[O-])nn1CCCC(=O)Nc1cc(Cl)ccc1Cl | – | -0.0276% (inactive)
40 | Cc1cc(N/N=C\c2ccc(Br)cc2)nc(-n2nc(C)cc2C)n1 | 1.41 µM (active) | –
41 | Cc1c(C)c2c(OCC(=O)NCCCO)cc3c(c2oc1=O)CCC(C)(C)O3 | – | 4.21% (inactive)
42 | Cc1nnc(SCC(=O)N/N=C/c2cn(-c3ccccc3)nc2-c2ccc(F)cc2)n1-c1ccccc1 | – | 1.16% (inactive)
43 | Cc1cc(C)nc(N/N=C/c2c(CO)cnc(C)c2O)n1 | – | -10.3% (inactive)
44 | Cc1ccc(C2CCN(C(=S)Nc3cccc(Cl)c3)C2)cc1 (configuration not stated) | 12.6 µM (active) | –
45 | CCOC(=O)C1(Cc2ccccc2C)CCCN(C(=O)CCc2c(C)noc2C)C1 (configuration not stated) | – | -7.72% (inactive)
46 | Cc1ccc(OCC(=O)Nc2ccc(S(=O)(=O)Nc3ccccn3)cc2)cc1 | – | -4.48% (inactive)

Row | SMILES | Potency | activity, negative = inhibition
47 | COc1cc(-c2n[nH]c(=S)n2Cc2ccccc2)cc(OC)c1OC | – | 4.14% (inactive)
48 | O=[N+]([O-])c1ccccc1S(=O)(=O)Nc1cccc2cccnc12 | 1.41 µM (active) and 1 µM (active) | –
49 | COc1cc(/C=N/NC(=O)c2ccc(N3CCCC3=O)cc2)ccc1O | – | 6.95% (inactive)
50 | CC(Oc1cccc(Cl)c1)C(=O)NC1CC(C)(C)NC(C)(C)C1 (configuration not stated) | – | -0.763% (inactive)
51 | CN(Cc1nc2ccccc2c(=O)[nH]1)Cc1cc(=O)oc2ccc3ccccc3c12 | – | -10.9% (inactive)
52 | Cc1ccccc1C(=O)N1CCN(c2ccc(NC(=O)c3cccs3)cc2)CC1 | – | -20.2% (inactive)
53 | COc1ccc(C(=O)Nc2ccccc2C(=O)N/N=C/c2ccccc2OC)cc1 | 12.6 µM (active) | –
54 | O=C(NCCc1ccccc1Cl)C1CCC(=O)N(CCCc2ccccc2)C1 (configuration not stated) | – | -8.62% (inactive)
55 | O=C(CSc1ncn[nH]1)Nc1nsc(-c2ccccc2)n1 | – | 3.14% (inactive)
56 | CC(c1ccccn1)N(C)C(=O)c1ccc2nc(Cc3cccc(Cl)c3)oc2c1 (configuration not stated) | – | 8.69% (inactive)
57 | O=C(CSCc1ccccc1)N1CCc2ccccc21 | – | -18% (inactive)
58 | COC(=O)c1ccc(COc2ccc(/C=C/C(=O)c3ccc(OC)c(CSCC(=O)O)c3)cc2OC)cc1 | – | -12.2% (inactive)
59 | C=CCN1CCN(C(=O)CCCc2ccccc2)CC1 | 7.94 µM (active) | –
60 | Cn1c(-c2ccc(F)cc2)cnc1SCC(=O)NNC(=O)Cc1ccccc1 | – | 1.29% (inactive)
61 | N#CC(C#N)=CN=c1ccn(Cc2ccc(Cl)cc2Cl)cc1 | – | -4.82% (inactive)
62 | O=C(c1ccc(S(=O)(=O)N2CCCC2)cc1)N1CCN(c2ccccc2F)CC1 | – | -6.82% (inactive)
63 | Brc1ccc(-c2noc(-c3ccccc3)n2)o1 | – | -15.6% (inactive)
64 | CCc1ccc(/C=N/NC(=O)c2ccc(OC3CCCC3)cc2)s1 | 11.2 µM (active) | –
65 | O=CN1CCN(C(=O)c2ccc3c(c2)OCO3)CC1 | – | 5.96% (inactive)
66 | Cc1ccsc1/C=N/Nc1ccc(Cl)nn1 | – | 1.26% (inactive)
67 | COc1cccc(CNC(=O)CCC2CCCN(C(=O)c3ccc(F)c(Cl)c3)C2)c1 (configuration not stated) | – | 0.579% (inactive)
